Compound activity deposited in PubChem BioAssay by several laboratories.
Hits are enriched below; roughly 1.6% of the tested compounds scored in any of these assays.
FAK blocker = FAK (human) kinase inhibition; biochemical FAK kinase activity assay; Q05397; 97,000 compounds, 0.84% hits; inhibition, %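 (tested at 7 µM)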;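 note: 0% = DMSO and 100% = reference compound high control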
Plk1 PBD FP = blocks phosphopeptide binding to human Plk1 polo box domain; inhibition, %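 (tested at about 20 µM)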; 97,000 compounds, 0.13% hits; Plk1 PBD phosphopeptide binding, fluorescence polarization; P53350; in the data active = inhibition above about 34%, passing the limit was not always enough
Smad3 FoxH1 inh = inhibitors of human Smad3 transcription factor binding | P84022 | TR-FRET Smad3/Dy647-FoxH1 peptide binding, europium anti-His | inhibition, % at 25 µM | 88,000 compounds, 0.29% hits;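 active = compounds that reduce the energy-transfer binding signal between the protein and its labelled peptide by more than half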;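 note: 0% = Smad3 plus labelled peptide maximal FRET and 100% = peptide-only background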
Target sequence (P84022 whole entry, looked up): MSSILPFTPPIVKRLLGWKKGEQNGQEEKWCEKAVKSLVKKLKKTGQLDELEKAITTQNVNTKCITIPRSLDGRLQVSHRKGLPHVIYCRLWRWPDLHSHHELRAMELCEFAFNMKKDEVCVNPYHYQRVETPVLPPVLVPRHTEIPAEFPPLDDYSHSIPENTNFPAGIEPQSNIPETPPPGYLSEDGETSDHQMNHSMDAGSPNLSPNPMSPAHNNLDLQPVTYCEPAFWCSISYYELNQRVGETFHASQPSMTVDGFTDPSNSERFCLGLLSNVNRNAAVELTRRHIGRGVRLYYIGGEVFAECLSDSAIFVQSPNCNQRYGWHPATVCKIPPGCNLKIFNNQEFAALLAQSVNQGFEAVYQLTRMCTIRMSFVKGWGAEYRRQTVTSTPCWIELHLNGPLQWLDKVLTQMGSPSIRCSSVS
EphB4 ephrin blk = blocks human EphB4 binding to ephrin-B2; P54760; EphB4 LBD / TNYL-RAW-Alexa532 peptide, fluorescence polarization; inhibition, % at 7 µM; 97,000 compounds, 0.15% hits; AID 720;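 active = inhibition above the screen-wide mean inhibition plus 3 SD, cut at about 15% in these data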;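 note: 0% = DMSO wells and 100% = excess unlabeled TNYL-RAW peptide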
PLK1 kinase inh = inhibitors of human PLK1 kinase | P53350 | recombinant PLK1 kinase, TR-FRET peptide phosphorylation | inhibition, % at 10 µM | 97,000 compounds, 0.53% hits | AID 619;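 active = inhibition of 50% or more in the single-concentration screen; inactive = inhibition below 50%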;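 note: 0% = DMSO max control and 100% = H-89 dihydrochloride min control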
FAK inh confirm = FAK (human) inhibition confirmed | shares compounds with FAK blocker | AID 794 | inhibition, % at 7 µM | 750 compounds, 28% hits | FAK kinase biochemical inhibition assay
Starred values were filed as active, the others as inactive; · = no result given. Cut-off read from the data, not from the text of the source, unless noted: active = inhibition above about 19%; inactive = the rest.

SMILES | FAK blocker | Plk1 PBD FP | Smad3 FoxH1 inh | EphB4 ephrin blk | PLK1 kinase inh | FAK inh confirm
Cc1cc2ccc(OC(=O)c3ccc(N=C(N)N)cc3)cc2oc1=O | · | · | 11.8 | · | · | ·
Clc1ccc(Cc2nc(-c3cccnc3)no2)cc1 | -3.3 | -33.5 | · | 0.7 | -5.2 | ·
Cc1ccc2nc(-c3ccc(SCC(=O)O)nc3)[nH]c2c1 | -6.6 | -9.8 | · | -2.8 | 1.3 | ·
Cc1nc(-c2ccccn2)sc1C(=O)Nc1ccc(Cl)c(Cl)c1 | -4.5 | -15.4 | · | -2.4 | -78.2 | ·
CCOC(=O)N1CCC2(CC1)C(C#N)=C(N)Oc1n[nH]c(CSc3ccc(C)cc3)c12 | 22.2* | -10.1 | -5.0 | 9.2 | -9.1 | 13.9
Cc1ccc(SCc2ccc(C(=O)NCc3ccncc3)cc2)cc1 | 43.3* | 12.5 | · | 3.4 | -3.0 | 2.7
Cc1ccc(C2NC(=O)NC3=C2CCc2ccccc23)cc1 (stereo not drawn) | 19.5* | 16.0 | 5.1 | 2.5 | -7.8 | -2.3
Nc1nc2nc3c(nc2c(=O)[nH]1)CN(c1ccc(C(=O)O)cc1)C3=O | · | · | 15.0 | · | · | ·
O=C(O)C1CCCCC1C(=O)NCCc1c[nH]c2ccccc12 (stereo not drawn) | 0.6 | -15.9 | 8.4 | 3.2 | -2.9 | ·
O=C(Nc1ccc(/C=C/c2nc3ccccc3o2)cc1)c1ccc(F)cc1 | 0.0 | 11.4 | · | -7.0 | -11.7 | ·
O=C(NNC(=O)c1cc2cc3ccccc3nc2s1)c1ccc(F)cc1 | 25.9* | -2.3 | · | 0.8 | -8.8 | 2.6
COc1ccc(C(=O)NC(Nc2ccccc2)C(Cl)(Cl)Cl)cc1 (stereo not drawn) | -7.2 | -22.8 | · | -1.7 | -5.2 | ·
COCCOC(=O)C1=C(C)NC2=C(C(=O)CC(c3cccs3)C2)C1c1ccsc1 (stereo not drawn) | 23.0* | -46.9 | -0.5 | -0.4 | -10.9 | 19.0*
Clc1ccc(Br)cc1-c1nc(-c2ccncc2)no1 | 27.8* | 2.4 | 9.2 | 8.3 | -12.1 | 6.3
O=C(c1ccc(F)cc1)N1CCCCC(Sc2nnnn2-c2ccccc2)C1=O (stereo not drawn) | 3.9 | -6.1 | -11.7 | 4.8 | -0.6 | ·
COc1ccc(-c2cc(=O)c3ccccc3s2)cc1 | 16.7 | -15.1 | 15.4 | 9.8 | -3.8 | ·
CCOC(=O)c1cnc2ccc(C(=O)OC)cc2c1NCc1ccco1 | 10.9 | 3.7 | 14.8 | -5.7 | -9.6 | ·
CC[C@H]1CN(C)[C@@H]2Cc3c([nH]c4ccccc34)C(=O)C[C@H]1[C@H]2C(=O)OC | · | · | 1.2 | · | · | ·
CSc1nc(SCC(=O)NC(c2ccccc2)c2ccccc2)c2c3c(sc2n1)CN(C)CC3 | 24.0* | -21.9 | -15.0 | -2.9 | -11.3 | 1.1
COC(=O)c1cccc2c1-c1ccccc1/C2=N/O | 49.6* | -21.4 | 11.1 | -6.7 | -5.3 | 28.5*
COc1ccc(-c2nnc(SC(C)C(=O)Nc3nccs3)n2-c2ccccc2)cc1OC (stereo not drawn) | 49.2* | -27.9 | 4.6 | 3.1 | -3.6 | -1.7
CN(C)c1ccc(-n2cc3c(=O)n(C)c(=O)n(C)c3c2)cc1 | 27.2* | -7.6 | -3.2 | 0.4 | -5.2 | 8.4
